Screens: PubChem, Broad Institute
Rows were chosen to be rich in hits. Some 2.5% of all compounds tested hit in one or more screens of this group.
rRNA inh HTS = reduced GFP signal of wild-type E. coli, primary screen, bacterial rRNA inhibitor project, GFP/RFP fluorescence, OD600, single point; AID 720706, 2013; GFP signal change (wild-type ribosome), % (test concentration not listed); 1.6% of 350,000 active; E. coli WT GFP vs humanized-ribosome RFP mutants, 24 h; active compounds read low; DMSO median 0, no signal -100;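 active = significant combined selectivity score with lowered wild-type GFP, culture density cut under 30%, mutant RFP and density less affected; inactive = any of these conditions unmet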
NSD2 HMT inh = NSD2 histone methyltransferase inhibitors, primary screen, biochemical, AlphaScreen, single concentration, set 2. Histone-lysine N-methyltransferase NSD2 (Homo sapiens), O96028. NSD2 peptide methylation, 120 min. inhibition, % at 12.5 µM. 0.54% of 310,000 active; in the data active = inhibition above about 50%
AF4-AF9 inh = inhibitors of AF4 peptide binding to AF9, primary screen, biochemical, AlphaScreen, biotin-AF4 peptide, FLAG-AF9, single point | Protein AF-9 (Homo sapiens), P42568 | inhibition, % at 10 µM | 0.47% of 350,000 active | AID 651704, 2012;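 active = every replicate reaching a set inhibition limit, whatever the replicate mean, cut at about 25% in these data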;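 note: 0% = plate neutral control median and 100% = total signal loss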
CASP6 VEID inh = human caspase-6 inhibitors, primary screen, biochemical, VEID-R110 fluorescence, single point, set 2. purified caspase-6, Z-VEID-R110 cleavage fluorescence. P55212. 0.53% of 350,000 active. inhibition, % at 12.5 µM. AID 686996, 2013;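 active = mean inhibition across replicates at least about 35%, with every replicate also reaching that limit, limit read from the data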;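 note: 0% = median of neutral control wells and 100% = no fluorescence left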
RAD52 anneal inh = RAD52 DNA annealing inhibitors, primary screen, biochemical, FRET, single point, set 2; recombinant RAD52 DNA annealing, FRET fluorescence; inhibition, % at 18.7 µM; 0.46% of 360,000 active;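 active = every replicate showing at least 50% inhibition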
Target sequence (P43351 whole entry, looked up): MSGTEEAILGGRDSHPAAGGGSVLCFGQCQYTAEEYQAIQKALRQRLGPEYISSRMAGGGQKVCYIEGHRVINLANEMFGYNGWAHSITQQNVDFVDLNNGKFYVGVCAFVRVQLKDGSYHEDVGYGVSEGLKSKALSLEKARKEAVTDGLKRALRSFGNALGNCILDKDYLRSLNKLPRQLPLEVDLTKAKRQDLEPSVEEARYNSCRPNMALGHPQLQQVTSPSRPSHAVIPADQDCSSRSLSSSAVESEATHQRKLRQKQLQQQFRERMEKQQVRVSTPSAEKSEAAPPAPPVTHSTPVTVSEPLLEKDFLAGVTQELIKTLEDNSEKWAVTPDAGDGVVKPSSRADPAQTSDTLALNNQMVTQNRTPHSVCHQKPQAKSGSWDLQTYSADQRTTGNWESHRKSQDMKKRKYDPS
The depositor's hits bear a star; ? = inconclusive; · = no result given; ! = not active in a repeat.

SMILES	rRNA inh HTS	NSD2 HMT inh	AF4-AF9 inh	CASP6 VEID inh	RAD52 anneal inh
COc1ccc(S(=O)(=O)Nc2ccc3c(c2)CC(=O)N([C@@H](C)CO)C[C@H](C)[C@H](CN(C)CC2CCCCC2)O3)cc1	1	·	1	-3	7
COc1cccc(CN2C[C@@H]3N[C@H](C2)C3c2ccc(-c3ccccc3F)cc2)c1 (some centres undefined)	-60	·	11	5	64*!
O=C(NCc1ccc(Cl)cc1Cl)C1CC(=O)N(Cc2ccccc2)C1 (centres undefined)	-23*	-4	0	3	-6
CCOC(=O)c1c(C)c(C(=O)Nc2ccc(N(C)C)cc2)c(C)n1CC	-16*	-2	8	-4	-1
CCOC(=O)C1CCN(CC(C)(C)NS(=O)(=O)c2ccc(Cl)cc2)CC1	3	-9	2	-1	-11
COc1ccc(S(=O)(=O)Nc2ccc3c(c2)CC(=O)N([C@@H](C)CO)C[C@@H](C)[C@H](CN(C)C)O3)cc1	4	·	-10	-1	17
COc1ccc(-n2cc(C(=O)c3ccccc3O)cn2)cc1	-8	-16	3	5	-17
O=C(Cc1c(Cl)cccc1Cl)Nc1cccc(S(=O)(=O)N2CCOCC2)c1	-23*	-3	-1	-1	-14
CC(C)NC(=O)Nc1cccc2c1O[C@H](CN(C)C(=O)Nc1ccccc1)[C@@H](C)CN([C@@H](C)CO)C2=O	2	·	-2	-2	3
C[C@H](CO)N1C[C@H](C)[C@@H](CN(C)S(=O)(=O)c2ccc(F)cc2)Oc2ccc(NC(=O)Nc3ccccc3)cc2CC1=O	-2	·	-11	2	-2
O=C(NNc1nc2ccccc2s1)c1ccccc1F	-41*	2	2	1	-5
CN1C(=O)[C@@](O)(c2cn(C)c3ccccc23)c2cc(Br)ccc21	-23*	·	3	2	-9
Cc1cc2[nH]c3c4ccccc4nc(C)c3c2cc1C	-58	-2	7	0	83*
C[C@@H]1CN([C@H](C)CO)C(=O)c2cc(NS(=O)(=O)c3cn(C)cn3)ccc2O[C@H]1CN(C)S(=O)(=O)c1ccccc1	0	·	-8	-2	10
Cc1cccc(-n2c(C)cc(/C=C3\NC(=O)NC3=O)c2C)c1	2	10	6	5	-19
Cc1c(NC(=O)CN2C(=O)C3C4C=CC(C4)C3C2=O)c(=O)n(-c2ccccc2)n1C (centres undefined)	·	-1	·	·	·
C[C@@H]1CCCCO[C@@H](CN(C)C(=O)NC2CCCCC2)[C@@H](C)CN([C@H](C)CO)C(=O)c2cc(NC(=O)c3ccccc3)ccc2O1	5	·	·	·	·
Cc1ccc(C(=O)OCc2nc3ccsc3c(=O)[nH]2)o1	6	3	-2	7	-14
CCC(=O)N1[C@H](CO)[C@H](c2ccc(-c3ccc(F)cc3)cc2)[C@@H]1CNC(C)=O	2	·	·	·	·
COc1ccc(NS(=O)(=O)c2cc(NC(=O)c3cnccn3)ccc2OC)cc1Br	-31*	-4	2	·	-18
O=C(Nc1cc(F)ccc1F)N1[C@@H]2CNC[C@H]1C2c1ccc(-c2ccc(F)cc2)cc1 (some centres undefined)	-56	·	-1	-1	58*!
CC(=O)c1cccc(NC(=S)Nc2cccc3ccccc23)c1	0	-1	3	0	-19
Cc1noc(C)c1NC(=O)Nc1ccc2c(c1)CC(=O)N([C@@H](C)CO)C[C@H](C)[C@@H](CN(C)Cc1ccc(-c3ccccc3)cc1)O2	0	·	0	0	15
CCCN(CC(=O)Nc1ccc(Cl)cc1Cl)Cc1cc(=O)n2ccsc2n1	-46*	0	-3	1	-20
Cc1ccccc1C(=O)Nc1ccc(C(=O)N/N=C/c2ccncc2)cc1	-29*	-2	2	1	0
SMILES	rRNA inh HTS	NSD2 HMT inh	AF4-AF9 inh	CASP6 VEID inh	RAD52 anneal inh
CCCNC(=O)N1C[C@@H]2[C@H](c3ccccc31)[C@H](CO)N2Cc1ccccc1F	-1	·	0	-2	-2
COc1cc([N+](=O)[O-])ccc1NC(=O)CCCOc1ccccc1	·	-2	·	·	·
COc1cccc(CN2C[C@@H]3N[C@H](C2)C3c2ccc(-c3ccccc3C)cc2)c1 (some centres undefined)	-54	·	·	·	·
CN(C[C@@H]1N[C@H](CO)[C@@H]1c1ccc(C2=CCCC2)cc1)S(C)(=O)=O	3	·	2	-3	-41
CCn1c(=O)c([N+](=O)[O-])c(N2CCSCC2)c2ccccc21	-34*	0	-4	2	0
CNS(=O)(=O)c1cc(NC(=O)c2cnc(SC)n2-c2ccccc2)ccc1C	-21*	-3	-4	5	-11
CN(C)CC(=O)N[C@@H]1C=C[C@H](CC(=O)NCc2ccccc2F)O[C@H]1CO	3	·	-2	0	-12
CN(C)CCCn1c(N)c(S(=O)(=O)c2ccccc2)c2nc3ccccc3nc21	-28*	3	-2	-1	-94
O=C(CCCSc1ccccc1)Nc1nc(-c2ccccn2)cs1	·	1	·	·	·
CO[C@H]1CN(C)C(=O)c2ccc(NS(C)(=O)=O)cc2OC[C@@H](C)N(C(=O)NC(C)C)C[C@@H]1C	-1	·	-2	1	-16
COc1ccc(CNCc2cccc(C)c2)cc1	18	2	-1	0	-4
Cc1ccc(Cn2nnc3c(=O)n(CC(=O)OCc4ccccc4)cnc32)cc1	-1	-1	5	0	-13
Fc1ccc(-c2ccc(C3[C@@H]4CN(Cc5cccc(F)c5)C[C@H]3N4)cc2)cc1 (some centres undefined)	-57	·	?	2	94*!
COc1ccc(NC(=O)N2CCCCN3[C@@H](CO)[C@H](c4ccc(C5=CCCCC5)cc4)[C@@H]3C2)cc1	-60	·	21	-1	71*
Cc1ccc2[nH]c(=O)c(CN(CCCN(C)C)C(=S)NCCc3ccccc3)cc2c1	-36*	13	11	1	13
O=C(O)[C@H]1[C@H](CO)[C@H]2Cn3c(ccc(/C=C/c4ccccc4)c3=O)[C@H]2N1Cc1ccc2c(c1)OCO2	-1	·	-41	1	-65
Cc1sc2ncnc(N3CCC(C(=O)NNC(=O)COc4cccc(C(F)(F)F)c4)CC3)c2c1C	-19*	0	0	-5	-30
CCCOc1ccc(N)cc1N	·	68*	·	·	·
COc1cc(CN2CCc3ccccc3C2)cc([N+](=O)[O-])c1O	2	-1	2	47*	1
Cc1c(C(=O)N(Cc2ccc(F)cc2)C2CCS(=O)(=O)C2)oc2ccccc12 (centres undefined)	-23*	-4	-3	-1	-8
CCOC(=O)C1Nc2ccccc2C2C(O)C(O)CC12 (centres undefined)	10	·	26*	24	-378
Cn1cc(/C=C/C(=O)N2CCCC(C(=O)c3cccc4ccccc34)C2)cn1 (centres undefined)	0	·	2	-1	2
O=C(NCC[C@H]1CC[C@@H](NC(=O)c2cccnc2)[C@@H](CO)O1)Nc1ccc(F)cc1	-1	·	7	-2	14
